Results filed as inconclusive are left out. Active and inactive are the calls of the source. Unless noted, the call rests on the fitted dose curve.
Experiments:
[1] = Nuclear factor erythroid 2-related factor 2/antioxidant responsive element (Nrf2/ARE) small molecule agonists: luciferase reporter gene qHTS assay in human keratinocytes (AID 1919969); further: nearly all actives have a fitted effect of over 35% in size; further: potency means the concentration at half of the fitted maximal effect
[2] = target: Gonadotropin-releasing hormone receptor (Homo sapiens) (UniProt P30968); assay: Human gonadotropin-releasing hormone receptor (GnRHR) small molecule agonists, calcium flux assay in GnRHR-HEK293 cells (AID 1920063); further: nearly all actives have a fitted effect of over 35% in size
In short: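 Agonist activity was measured as intracellular calcium flux in HEK293 cells engineered to stably express human GnRHR. After dye loading for 1 hour at 37 C, compounds in DMSO were added and fluorescence was followed for 3 minutes.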

[3] = target: KiSS-1 receptor (Homo sapiens) (UniProt Q969F8); assay: Human kisspeptin (KISS1R) small molecule agonists, calcium flux assay in KISS1R-HEK293 cells (AID 1920064; active means well fitted activation curve with a large enough effect in the repeat runs)
In short: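 Agonist activity is monitored as intracellular calcium rise in engineered HEK293 cells carrying human KISS1R. Cells are dye-loaded for 1 h at 37 C before compound addition, and fluorescence is recorded for 3 min.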

[4] = p53 small molecule agonists, cell-based qHTS assay with human liver microsomes (AID 1963577);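 further: p53 response element beta-lactamase reporter cells with liver microsomes plus NADPH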
In short: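 In this qHTS, p53 response-element beta-lactamase cells receive test compound together with a microsome/NADPH activating system (0.5 mg/mL final each) and are incubated 16 h at 37 C before LiveBLAzer fluorescence detection.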

[5] = p53 small molecule agonists, cell-based qHTS assay with rat liver microsomes (AID 1963578)
In short: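 Agonist mode in p53RE-bla reporter cells, with compounds co-incubated 16 h at 37 C alongside 0.5 mg/mL rat liver microsomes and 0.5 mg/mL NADPH (final), followed by a 2 h LiveBLAzer detection step.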

[6] = p53 small molecule agonists, cell-based qHTS assay with human liver microsomes: qHTS cell viability counter screen (AID 1963579); further: nearly all actives have a fitted effect of over 45% in size
In short: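 Metabolically activated exposure: compounds, human liver microsomes and NADPH (0.5 mg/mL final apiece) were added to p53RE-bla cells seeded 5 h earlier, left 16 h at 37 C, and then assessed for viability by CellTiter-Glo luminescence.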

[7] = p53 small molecule agonists, cell-based qHTS assay: qHTS cell viability counter screen (AID 1963581); further: nearly all actives have a fitted effect of over 45% in size
In short: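 Viability was counter-screened in parallel with the p53 agonist reporter by measuring intracellular ATP luminescence in the same HCT-116 p53RE-bla wells after 16 h compound treatment at 37 C.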

[8] = cAMP Responsive Elements (CRE) small molecule agonists, cell-based qHTS assay (AID 1963590)
In short: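 Cells carrying a CRE-driven beta-lactamase reporter (HEK 293T) are seeded, incubated overnight (18 h), and treated with test compounds for 3 h at 37 C; reporter activity is then detected with a FRET substrate after 2 h at room temperature.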

[9] = cAMP Responsive Elements (CRE) small molecule antagonists, cell-based qHTS assay (AID 1963591; active means well fitted inhibition curve with a large enough effect in the signal ratio in the repeat runs, not every such curve was filed as active; the % refers to the signal ratio)
In short: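 Cells (CRE-bla HEK 293T, DMEM with 10% dialyzed FBS and 25 mM HEPES) are seeded and incubated 18 h. Compounds are added with NKH477 agonist at 0.25 uM final for 3 h, then FRET substrate for 2 h.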

[10] = target: Beta-2 adrenergic receptor (Homo sapiens) (UniProt P07550); assay: Adrenergic beta2 receptor (ADRB2) small molecule antagonists, cell-based qHTS assay (AID 1963592); further: series mostly up to about 92 µM; nearly all actives have a fitted effect of over 50% in size
In short: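 Assay format: CHO-ADRB2 cells, 18-20hr seeding at 37C/5% CO2, then compound plus 1nM isoproterenol agonist mix for 0.5hr RT. Homogeneous time-resolved fluorescence cAMP detection after 1hr, expressed as 665/615 nm ratio.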

[11] = target: Beta-2 adrenergic receptor (Homo sapiens) (UniProt P07550); assay: Adrenergic beta2 receptor (ADRB2) small molecule agonists, cell-based qHTS assay (AID 1963593);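 further: CHO cells stably overexpressing human ADRB2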
In short: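 CHO cells stably over-expressing ADRB2 were plated overnight at 37C, then dosed with compounds plus a stimulation mix containing 100uM IBMX and 25uM Ro-20-1724 for 0.5hr at room temperature. cAMP was measured by HTRF competition, 1hr.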

[12] = target: D(2) dopamine receptor (Homo sapiens) (UniProt P14416); assay: Dopamine D2 receptor (DRD2) small molecule agonists, cell-based qHTS assay (AID 1963594); further: nearly all actives have a fitted effect of over 35% in size
In short: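 cAMP accumulation in DRD2-HEK293 cells measured by HTRF after 1 h detection; compounds added 10 min before NKH477 (200nM […]) forskolin-analogue stimulation, 30 min at room temperature, with Ro20-1724 present at 0.1 mM final.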

[13] = target: D(2) dopamine receptor (Homo sapiens) (UniProt P14416); assay: Dopamine D2 receptor (DRD2) small molecule antagonists, cell-based qHTS assay (AID 1963595; active means well fitted inhibition curve with a large enough effect in the signal ratio in the repeat runs, with a control signal flat; the % refers to the signal ratio)
In short: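 Readout: HTRF cAMP, cAMP-d2 competing with cellular cAMP for anti-cAMP cryptate, read after 1 h. Cells: DRD2-HEK293. Conditions: 0.1 mM Ro20-1724, 12 nM quinpirole, 200 nM NKH477, 30 min RT.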

[14] = G protein-coupled receptor (GPCR) small molecule agonists, calcium flux assay: HEK293 wild type cell line counter screen (AID 1920065)
In short: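 Seed cells, incubate 18 h (37 C, 5% CO2); add calcium dye, 1 h at 37 C; pin-transfer compounds, ATP control or DMSO; read fluorescence 480/540 nm each second for 3 min.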

[15] = p53 small molecule agonists, cell-based qHTS assay with rat liver microsomes: qHTS cell viability counter screen (AID 1963580); further: nearly all actives have a fitted effect of over 45% in size
In short: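 Rat liver microsome (0.5 mg/mL final) and NADPH (0.5 mg/mL final) co-incubation with compounds for 16 h at 37 C on HCT-116 p53RE-bla cells; cytotoxicity taken from intracellular ATP luminescence.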

[16] = p53 small molecule agonists, cell-based qHTS assay (AID 1963582; active means well fitted activation curve with a large enough effect in the signal ratio in the repeat runs, not every such curve was filed as active; the % refers to the signal ratio; further: potency means the concentration at half of the fitted maximal effect)
In short: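 Cells carrying a p53-responsive bla reporter are treated with test compounds for 16 h at 37 C; beta-lactamase activity is then detected with LiveBLAzer B/G FRET substrate after 2 h at room temperature.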

[17] = target: 5-hydroxytryptamine receptor 2A (Homo sapiens) (UniProt P28223); assay: 5-hydroxytryptamine receptor 2A (HTR2A) small molecule agonists, cell-based qHTS assay (AID 1963587); further: nearly all actives have a fitted effect of over 30% in size
In short: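 Kinetic calcium-flux fluorescence (2 min, 1 sec intervals) after compound addition in agonist mode. HTR2A-CHO cells were cultured 18 h, then dye-loaded 1 h at 37 C.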

[18] = target: Muscarinic acetylcholine receptor M1 (Homo sapiens) (UniProt P11229); assay: Cholinergic receptor muscarinic 1 (CHRM1) small molecule antagonists, cell-based qHTS assay (AID 1963588); further: nearly all actives have a fitted effect of over 40% in size
In short: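 Compounds were tested at 15 concentrations in three independent runs. Dye-loaded CHRM1-CHO cells were exposed 5 min at room temperature before stimulation by acetylcholine added at 50nM. Intracellular calcium was read kinetically on FDSS for 3 min.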

[19] = target: Muscarinic acetylcholine receptor M1 (Homo sapiens) (UniProt P11229); assay: Cholinergic receptor muscarinic 1 (CHRM1) small molecule agonists, cell-based qHTS assay (AID 1963589); further: nearly all actives have a fitted effect of over 35% in size
In short: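 Cells were plated and incubated 18 h at 37 C/5% CO2, loaded with calcium dye for 1 h at 37 C, then treated with compounds in DMSO. Fluorescence was recorded kinetically at 1 sec intervals.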

[20] = target: 5-hydroxytryptamine receptor 2A (Homo sapiens) (UniProt P28223); assay: 5-hydroxytryptamine receptor 2A (HTR2A) small molecule antagonists, cell-based qHTS assay (AID 1963586); further: nearly all actives have a fitted effect of over 45% in size
In short: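 CHO cells stably expressing human HTR2A were plated for 18 h at 37 C, then loaded with calcium dye for 1 h. Compounds were preincubated 5 min at room temperature before DOI (4 nM solution) was added. Kinetic fluorescence was read for 3 min.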
On the % scale 0 is the no-effect control and ±100 the full control effect.

Chain of Beta-2 adrenergic receptor (Homo sapiens) (P07550 whole entry, looked up): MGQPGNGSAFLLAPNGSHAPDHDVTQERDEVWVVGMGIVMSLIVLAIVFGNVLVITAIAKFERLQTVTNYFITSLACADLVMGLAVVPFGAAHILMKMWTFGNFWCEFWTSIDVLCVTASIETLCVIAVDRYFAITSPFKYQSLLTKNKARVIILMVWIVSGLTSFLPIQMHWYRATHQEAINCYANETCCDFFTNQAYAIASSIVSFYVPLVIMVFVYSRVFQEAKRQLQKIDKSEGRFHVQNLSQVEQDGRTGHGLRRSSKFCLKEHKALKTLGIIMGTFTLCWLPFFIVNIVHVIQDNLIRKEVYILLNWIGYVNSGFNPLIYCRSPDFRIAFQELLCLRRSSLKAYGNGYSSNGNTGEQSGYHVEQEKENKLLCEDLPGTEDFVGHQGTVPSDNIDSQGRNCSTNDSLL
Chain of Gonadotropin-releasing hormone receptor (Homo sapiens) (P30968 whole entry, looked up): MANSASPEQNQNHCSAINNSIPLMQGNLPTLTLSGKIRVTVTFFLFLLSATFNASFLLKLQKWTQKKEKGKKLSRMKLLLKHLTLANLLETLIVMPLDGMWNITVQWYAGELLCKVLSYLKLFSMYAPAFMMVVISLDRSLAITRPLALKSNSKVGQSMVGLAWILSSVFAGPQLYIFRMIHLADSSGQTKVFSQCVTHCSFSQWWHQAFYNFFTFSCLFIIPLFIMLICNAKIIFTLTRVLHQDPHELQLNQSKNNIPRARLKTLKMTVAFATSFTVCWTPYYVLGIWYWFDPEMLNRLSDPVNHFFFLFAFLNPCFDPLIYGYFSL
Chain of 5-hydroxytryptamine receptor 2A (Homo sapiens) (P28223 whole entry, looked up): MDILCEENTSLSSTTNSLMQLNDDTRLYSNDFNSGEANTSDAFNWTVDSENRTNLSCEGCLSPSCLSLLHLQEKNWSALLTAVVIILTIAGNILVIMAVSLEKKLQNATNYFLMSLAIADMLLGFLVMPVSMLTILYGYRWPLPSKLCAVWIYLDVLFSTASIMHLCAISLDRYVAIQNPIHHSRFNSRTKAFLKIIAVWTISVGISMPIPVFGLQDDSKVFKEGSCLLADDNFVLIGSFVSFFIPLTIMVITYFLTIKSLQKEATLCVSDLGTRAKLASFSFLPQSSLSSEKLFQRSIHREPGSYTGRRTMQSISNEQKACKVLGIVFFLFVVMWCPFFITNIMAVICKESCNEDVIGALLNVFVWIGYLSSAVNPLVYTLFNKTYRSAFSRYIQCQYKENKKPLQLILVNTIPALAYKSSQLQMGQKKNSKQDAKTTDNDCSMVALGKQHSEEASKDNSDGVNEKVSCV
Chain of D(2) dopamine receptor (Homo sapiens) (P14416 whole entry, looked up): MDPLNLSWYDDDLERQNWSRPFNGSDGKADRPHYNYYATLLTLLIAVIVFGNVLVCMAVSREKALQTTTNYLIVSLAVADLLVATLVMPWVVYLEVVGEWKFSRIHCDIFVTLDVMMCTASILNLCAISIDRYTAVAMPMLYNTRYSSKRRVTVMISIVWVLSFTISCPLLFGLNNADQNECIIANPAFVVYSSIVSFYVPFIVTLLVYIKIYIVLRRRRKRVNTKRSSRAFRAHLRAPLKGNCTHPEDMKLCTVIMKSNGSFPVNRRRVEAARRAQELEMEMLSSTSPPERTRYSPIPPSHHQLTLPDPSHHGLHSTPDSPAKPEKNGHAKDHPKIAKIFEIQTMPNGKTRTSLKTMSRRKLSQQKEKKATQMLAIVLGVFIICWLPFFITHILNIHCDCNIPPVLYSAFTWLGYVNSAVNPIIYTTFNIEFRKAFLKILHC
Chain of KiSS-1 receptor (Homo sapiens) (Q969F8 whole entry, looked up): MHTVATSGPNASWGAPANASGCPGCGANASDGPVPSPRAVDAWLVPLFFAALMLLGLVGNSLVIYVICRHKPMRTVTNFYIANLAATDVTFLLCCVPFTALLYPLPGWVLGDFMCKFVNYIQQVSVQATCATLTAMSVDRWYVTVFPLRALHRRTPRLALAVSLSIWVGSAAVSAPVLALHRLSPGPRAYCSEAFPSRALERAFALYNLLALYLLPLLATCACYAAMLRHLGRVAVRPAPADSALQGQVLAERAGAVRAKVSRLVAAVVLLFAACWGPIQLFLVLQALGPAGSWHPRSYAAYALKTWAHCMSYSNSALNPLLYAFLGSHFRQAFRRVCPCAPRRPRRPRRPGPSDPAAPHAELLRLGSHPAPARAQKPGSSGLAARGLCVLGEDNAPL
Chain of Muscarinic acetylcholine receptor M1 (Homo sapiens) (P11229 whole entry, looked up): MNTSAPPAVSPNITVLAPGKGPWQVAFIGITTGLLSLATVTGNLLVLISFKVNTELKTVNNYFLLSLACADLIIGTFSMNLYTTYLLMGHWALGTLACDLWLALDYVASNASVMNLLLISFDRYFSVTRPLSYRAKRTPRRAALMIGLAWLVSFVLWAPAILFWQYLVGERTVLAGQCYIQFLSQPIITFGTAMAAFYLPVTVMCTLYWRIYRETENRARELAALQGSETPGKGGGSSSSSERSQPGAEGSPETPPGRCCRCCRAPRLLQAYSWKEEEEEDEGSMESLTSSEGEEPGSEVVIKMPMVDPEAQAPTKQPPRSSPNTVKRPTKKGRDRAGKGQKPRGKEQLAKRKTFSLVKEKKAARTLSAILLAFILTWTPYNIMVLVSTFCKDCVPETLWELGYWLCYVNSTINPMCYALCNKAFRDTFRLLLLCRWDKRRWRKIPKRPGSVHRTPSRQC

Cc1c(C)c2c(c(C)c1O)CC[C@@](C)(CCC[C@H](C)CCC[C@H](C)CCCC(C)C)O2
inactive: Potency [1] | Potency [2] | outcome [3] | Potency [4] | Potency [5] | Potency [6] | Potency [7] | Potency [8] | Potency [9] | Potency [10] | Potency [11] | Potency [12] | Potency [13]

CC(CN1CC(=O)NC(=O)C1)N1CC(=O)NC(=O)C1 (stereo not given)
active: Potency [16] 19.9 µM
inactive: Potency [2] | outcome [3] | outcome [14] | Potency [5] | Potency [6] | Potency [15] | Potency [17] | Potency [18] | Potency [19] | Potency [8] | Potency [9] | Potency [11] | Potency [12]

Cl[Si](Cl)(c1ccccc1)c1ccccc1
inactive: Potency [1] | outcome [3] | outcome [14] | Potency [4] | Potency [5] | Potency [6] | Potency [15] | Potency [7] | Potency [16] | Potency [20] | Potency [18] | Potency [19] | Potency [8] | Potency [9] | Potency [10] | Potency [12] | Potency [13]

CC(C)(C)c1cc(CCC(=O)NCCCCCCNC(=O)CCc2cc(C(C)(C)C)c(O)c(C(C)(C)C)c2)cc(C(C)(C)C)c1O
inactive: Potency [1] | outcome [3] | outcome [14] | Potency [4] | Potency [5] | Potency [6] | Potency [15] | Potency [7] | Potency [16] | Potency [20] | Potency [17] | Potency [18] | Potency [19] | Potency [10] | Potency [12] | Potency [13]

Cc1ccnc2ccccc12
inactive: Potency [2] | outcome [14] | Potency [4] | Potency [5] | Potency [15] | Potency [7] | Potency [16] | Potency [20] | Potency [17] | Potency [18] | Potency [19] | Potency [8] | Potency [9] | Potency [10] | Potency [11] | Potency [12] | Potency [13]
active: Potency [1] 68.4 µM

O=C(OCCN1CCOCC1)c1cccnc1Nc1cccc(C(F)(F)F)c1
inactive: Potency [1] | outcome [14] | Potency [4] | Potency [5] | Potency [6] | Potency [7] | Potency [16] | Potency [17] | Potency [18] | Potency [19] | Potency [8] | Potency [10] | Potency [11] | Potency [12] | Potency [13]

CC(C)=CCC1C(=O)N(c2ccccc2)N(c2ccccc2)C1=O
active: Potency [1] 29.8 µM
inactive: Potency [2] | outcome [3] | Potency [4] | Potency [5] | Potency [15] | Potency [7] | Potency [20] | Potency [17] | Potency [18] | Potency [19] | Potency [9] | Potency [11] | Potency [12]

CCO[Si](CCCCl)(OCC)OCC
inactive: Potency [1] | outcome [3] | outcome [14] | Potency [4] | Potency [5] | Potency [6] | Potency [15] | Potency [7] | Potency [16] | Potency [17] | Potency [18] | Potency [19] | Potency [8] | Potency [9] | Potency [10] | Potency [11] | Potency [12] | Potency [13]

CC(C)(C)OC(=O)c1ccccc1C(=O)O
inactive: Potency [1] | Potency [2] | outcome [3] | Potency [4] | Potency [5] | Potency [6] | Potency [15] | Potency [7] | Potency [16] | Potency [20] | Potency [17] | Potency [8] | Potency [9] | Potency [10] | Potency [12] | Potency [13]

CC(C)c1ccc(C(=O)N=C(N)N)cc1S(C)(=O)=O
inactive: outcome [3] | outcome [14] | Potency [4] | Potency [5] | Potency [6] | Potency [15] | Potency [7] | Potency [20] | Potency [17] | Potency [18] | Potency [19] | Potency [8] | Potency [11] | Potency [13]

CCOC(=O)NNc1ccc(N(CC)CC(C)O)nn1 (stereo not given)
inactive: Potency [1] | outcome [14] | Potency [4] | Potency [5] | Potency [6] | Potency [15] | Potency [16] | Potency [20] | Potency [17] | Potency [18] | Potency [19] | Potency [8] | Potency [9] | Potency [10] | Potency [11] | Potency [12] | Potency [13]

O=S(O)(O)=S
inactive: activity, positive = activation [1] -3.55% [at 8.39 µM] | activity change [2] 4.24% [at 5.22 µM, active compounds read high] | activation [4] 0.289% [at 5.99 µM] | activation [5] -2.47% [at 5.99 µM] | activity change, negative = cytotoxicity [6] -5.1% [at 5.99 µM] | activation [16] -3.63% [at 5.99 µM] | activity, negative = inhibition [20] 5.27% [at 5.62 µM] | activation [17] 7.09% [at 7.02 µM] | activity, negative = inhibition [18] 0.0869% [at 5.58 µM] | activation [19] -0.0505% [at 6.97 µM] | activation [8] -0.269% [at 8.39 µM] | activity change, negative = inhibition [9] -0.372% [at 8.39 µM] | activity change, negative = inhibition [10] 6.54% [at 8.39 µM] | activation [12] -2.24% [at 8.39 µM] | activity change, negative = inhibition [13] -2.62% [at 8.38 µM]

N#Cc1c(F)cccc1F
inactive: Potency [2] | outcome [3] | outcome [14] | Potency [4] | Potency [5] | Potency [6] | Potency [15] | Potency [7] | Potency [16] | Potency [17] | Potency [18] | Potency [19] | Potency [8] | Potency [9] | Potency [10] | Potency [12] | Potency [13]

O=C(Nc1ccc(Cl)c(Cl)c1)C1CC1
inactive: Potency [1] | outcome [3] | outcome [14] | Potency [5] | Potency [15] | Potency [7] | Potency [16] | Potency [20] | Potency [17] | Potency [18] | Potency [19] | Potency [8] | Potency [9] | Potency [10] | Potency [12] | Potency [13]
